# Out of some 310,000 compounds screened, about 14,000 (4.5%) showed an effect of 50% or more. The effect is printed as a negative number. The full list was thinned out, with strong results kept by preference.
# Target: human ether-à-go-go-related gene (hERG) potassium channel (human, UniProt Q12809)
# Test: primary screen, population patch clamp on CHO cells stably expressing hERG; higher = less effect of the substance
# 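Note: peak tail current of the secondary pulse compared with the same well before compound.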
# Sequence of human ether-à-go-go-related gene (hERG) potassium channel (Q12809 whole entry, looked up): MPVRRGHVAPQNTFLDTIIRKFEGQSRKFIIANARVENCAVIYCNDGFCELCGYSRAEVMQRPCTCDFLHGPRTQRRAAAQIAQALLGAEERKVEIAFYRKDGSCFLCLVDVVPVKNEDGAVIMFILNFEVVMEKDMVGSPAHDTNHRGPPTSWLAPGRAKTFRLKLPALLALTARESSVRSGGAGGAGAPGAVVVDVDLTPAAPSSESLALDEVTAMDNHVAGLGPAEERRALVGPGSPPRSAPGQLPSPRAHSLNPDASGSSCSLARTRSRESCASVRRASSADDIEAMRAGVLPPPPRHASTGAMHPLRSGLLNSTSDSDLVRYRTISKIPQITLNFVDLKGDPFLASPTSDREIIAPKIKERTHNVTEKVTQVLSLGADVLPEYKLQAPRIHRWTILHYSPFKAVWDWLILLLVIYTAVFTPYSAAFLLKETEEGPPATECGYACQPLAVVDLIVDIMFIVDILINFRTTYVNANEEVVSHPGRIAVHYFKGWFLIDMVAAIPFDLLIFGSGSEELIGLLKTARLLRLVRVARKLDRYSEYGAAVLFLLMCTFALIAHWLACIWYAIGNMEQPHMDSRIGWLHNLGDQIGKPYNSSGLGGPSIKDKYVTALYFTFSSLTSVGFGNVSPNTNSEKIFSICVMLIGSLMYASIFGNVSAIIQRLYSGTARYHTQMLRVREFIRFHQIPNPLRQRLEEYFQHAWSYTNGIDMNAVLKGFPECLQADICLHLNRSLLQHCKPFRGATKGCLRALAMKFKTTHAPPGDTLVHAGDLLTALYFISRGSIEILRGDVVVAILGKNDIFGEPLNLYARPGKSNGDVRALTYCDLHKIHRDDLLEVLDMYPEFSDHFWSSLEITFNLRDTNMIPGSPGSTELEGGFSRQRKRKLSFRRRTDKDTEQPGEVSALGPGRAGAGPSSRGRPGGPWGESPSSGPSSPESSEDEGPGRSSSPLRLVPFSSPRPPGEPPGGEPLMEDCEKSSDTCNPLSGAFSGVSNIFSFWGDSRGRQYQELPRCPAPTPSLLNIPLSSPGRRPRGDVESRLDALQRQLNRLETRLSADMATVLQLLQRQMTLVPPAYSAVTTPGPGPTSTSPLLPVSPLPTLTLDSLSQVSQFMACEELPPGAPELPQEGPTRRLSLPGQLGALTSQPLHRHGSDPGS
row,SMILES,"hERG current change (%, negative = inhibition) at 10uM [%]"
1,COC(=O)CC1C(=O)NCCN1Cc1cn(-c2ccc(C)cc2)nc1-c1cccc(C)c1 (stereo not drawn),-9.55
2,CC(=O)c1cccc(NC(=O)C(C)N(C)CC(=O)Nc2ccc(Cl)cc2)c1 (stereo not drawn),-5.14
3,O=S1(=O)CCN(OCc2ccc(F)cc2Cl)CC1,34.4
4,COc1ccccc1NC(=O)N1CCCC1C(=O)NCc1cccs1 (stereo not drawn),0.509
5,Cc1cc2ncn(CC(O)COc3cccc(C(=O)O)c3)c2cc1C (stereo not drawn),-10.8
6,NC(=O)c1nsc(C(=O)N(Cc2cccnc2)C(C(=O)NCc2ccc(F)cc2)c2ccc(O)cc2)c1N (stereo not drawn),-1.96
7,Cc1nn(C)c(C)c1CCC(=O)NC1CC(C)(C)Cc2c1cnn2-c1ccccc1 (stereo not drawn),-28.1
8,CCCCNC(=O)c1cn(C)c2ccc(S(=O)(=O)N3CCCC3)cc2c1=O,12.6
9,Cc1cc(C(=O)NCCCn2ccnc2)sc1-c1ccccc1,-10.3
10,COc1ccccc1N1CCN(CCc2ccccc2)CC1,-59.4
11,COc1cccc(CC(=O)N2CCC(n3nccc3NC(=O)C3CC3)CC2)c1,32
12,Cn1c(CNc2nc3ccccc3n2CCN2CCCCC2)nc2ccccc21,-65
13,CCOC(=O)C1CCN(C(=O)Cn2nc(CC)n3cccc3c2=O)CC1,-0.254
14,CCN1CCCC1CNC(=O)c1ccc2c(c1)N(Cc1cccc(Cl)c1)C(=O)c1ccccc1S2(=O)=O (stereo not drawn),-39.7
15,COc1ccc(CN(C)C(=O)c2oc3ccccc3c2CSC)cc1F,14.4
16,Clc1ncc(CSc2ccccc2)s1,3.25
17,CN=C1c2cc3c(Br)c(OC)ccc3n2CCN1C.Cl,-66.9
18,CCC1=C(OC(=O)N(CC)CC)N2C(=O)OC(=NCCc3c[nH]c4ccccc34)[C@]2(C)[C@H]2C1=CC[C@H]1C(=O)N(CC)C(=O)[C@H]12,-9.68
19,CN(CCc1ccccn1)C1CC(=O)N(c2ccc(Cl)cc2)C1=O (stereo not drawn),6.39
20,COc1cc(COCC(O)CN2CCN(Cc3ccc4c(c3)OCO4)CC2)cc(OC)c1OC.Cl (stereo not drawn),-0.319
21,COc1ccccc1NC(=O)Nc1ccnn1C1CCCCC1,-12.7
22,Cc1ccc(Nc2nnc(SCc3cc(=O)n4cc(C)ccc4n3)s2)cc1,-36.6
23,CCOC(=O)N1CCN(C(=O)COc2cccc3c2CCN(Cc2ccccc2F)C3=O)CC1,-31.4

row,SMILES,"hERG current change (%, negative = inhibition) at 10uM [%]"
1,COc1ccc(OCC(=O)N/N=C/c2ccncc2)cc1,17.9
2,CS(=O)(=O)NCC(c1cccnc1)N1CCN(c2ccccc2F)CC1 (stereo not drawn),-9.77
3,CCOC(=O)N1CCN(C(=O)Nc2cccc(Cl)c2)CC1,2.81
4,CCCCN(CC)C(=O)C1CCC(CNS(=O)(=O)c2cccc3nsnc23)CC1 (stereo not drawn),-23.7
5,O=C(NCC(=O)N1CCN(C(=O)c2ccco2)CC1)c1ccc(Br)cc1,-53.9
6,COc1ccc(CN2CCCC(C(=O)c3ccc(Cl)cc3)C2)c(OC)c1 (stereo not drawn),-75.2
7,O=C(CCc1nnc(-c2ccc3c(c2)OCO3)o1)N1CCC(c2ccc(F)cc2)C1 (stereo not drawn),-56
8,O=C(c1ccc2oc(CCc3ccccc3)nc2c1)N1CCC(O)CC1,14.9
9,Cc1ccccc1NC(=O)CN1CCC(C(=O)c2ccc3c(c2)OCCO3)CC1,-44.5
10,Cn1c(O)c(/C=C2\N=c3ccccc3=C2CCNC(=S)NC2CC2)c(=O)n(C)c1=O,-44.6
11,COc1ccc2oc(C(=O)NCc3ccccc3CN3CCCC3)c(C)c2c1,-66.1
12,CCCCC[C@H]1CN(CCCC)C(=O)[C@@H]1CC(=O)NCc1ccc(OC)cc1,-71
13,COc1cc(Cl)c(C)cc1NC(=O)CSc1nnc(-c2cccnc2)n1Cc1ccco1,-56.9
14,CCOC(=O)COc1c(Br)cc(/C=C2\SC(=O)N(CC(=O)N3CCCC3)C2=O)cc1OC,-24
15,Nc1c(C(=O)C2CC2)sc2nc(-c3ccccc3)cc(C(F)(F)F)c12,18.8
16,Cc1occc1C(=O)N(C)CC1CCCN(CCc2ccccc2F)C1 (stereo not drawn),-51.1
17,COc1ccc(C(CC(=O)O)N2Cc3ccccc3C2=O)cc1 (stereo not drawn),14.4
18,O=C(Nc1ccccc1[N+](=O)[O-])c1ccc(S(=O)(=O)N2CCCC2)cc1,1.84
19,Cc1cc(N2CCOCC2)nc2ccc(NC(=S)NCCN(C)C)cc12,13.7
20,Cc1cc(Br)ccc1OCCN1CC(C)OC(C)C1.O=C(O)C(=O)O (stereo not drawn),-17.8
21,O=C(CCS(=O)(=O)c1ccc(Cl)cc1)Nc1ccc(N2CCOCC2)cc1,-6.95
22,Cc1csc2ncc(C(=O)NCCC(c3ccccc3)c3ccccc3)c(=O)n12,-0.968
